ugtP null kill = compounds lethal to S. aureus RN4220 ugtP deletion mutant; OD600 growth, 16 h; growth inhibition, % (test concentration not listed); 0.54% of 330,000 active; AID 1259309; in the data active means growth inhibition above about 68%
PriA SSB inh = K. pneumoniae PriA-SSBct interaction inhibition. AlphaScreen SSBct-PriA binding, biotinylated peptide. inhibition, % at 33 µM. 0.6% of 430,000 active; in the data active means inhibition mostly above about 37%, no sharp cut-off; inactive means mostly below about 20%
Mtb betalactam = beta-lactam sensitization of Mtb H37Rv; 0.27% of 330,000 active; inhibition, % at 25 µM; M. tuberculosis H37Rv growth with meropenem, percent inhibition; call rule not given here;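 further: growth measured after seven days incubation then overnight dye step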
Mtb hypoxia rep = inhibitors of hypoxia-regulated fluorescent reporter in Mycobacterium tuberculosis; M. tuberculosis hypoxia-regulated fluorescent reporter, fluorescence; fluorescence inhibition, % (test concentration not listed); 0.1% of 300,000 active; AID 1159583; in the data active means fluorescence inhibition mostly above about 23%, no sharp cut-off; inactive means mostly below about 17%
RN4220 kill = S. aureus RN4220 growth inhibition. OD600, 16 h. inhibition, % (no concentration beside the values). 0.33% of 330,000 active. AID 1259311; in the data active means inhibition above about 85%
Hits are given with their value. Shown are actives, neighbours in structure and some others; about 1% of the full set was active somewhere.

Screening O=C(CCc1ccccc1Br)N1CC(S(=O)(=O)c2ccc(Cl)cc2)C1 returned PriA SSB inh inactive.
COc1ccc(C=NNC(=O)COc2cc(C)cc(C)c2)cc1COC(C)=O was read as ugtP null kill 93, PriA SSB inh inactive, Mtb hypoxia rep inactive and RN4220 kill inactive.
CC1CCc2nc(NC(=O)c3ccc(S(C)(=O)=O)cc3)sc2C1 (stereo not given) was read as PriA SSB inh inactive.
For O=C(CSc1nc2ccccc2s1)N1c2ccccc2Sc2ccc(Cl)cc21 the results were ugtP null kill inactive, PriA SSB inh inactive, Mtb betalactam inactive, Mtb hypoxia rep inactive and RN4220 kill inactive.
For CCCCCn1c(=O)c(C(=O)Nc2ccccn2)c(O)c2ccccc21 the results were ugtP null kill 100.3, PriA SSB inh inactive, Mtb betalactam inactive, Mtb hypoxia rep inactive and RN4220 kill 100.1.
`O=C(c1nc2ccccc2s1)N1CCC(Oc2ccc(C(F)(F)F)cn2)CC1` gave PriA SSB inh inactive.
For N#Cc1nc(-c2ccccc2Cl)oc1N1CCCCCC1 the results were PriA SSB inh 94.2.
For CCN(CC)CCN(C(=O)c1ccc(S(=O)(=O)N(C)Cc2ccccc2)cc1)c1nc2c(C)cccc2s1 the results were PriA SSB inh inactive.
`C1N2CN3CN1CN(C2)C3` gave ugtP null kill inactive, PriA SSB inh inactive, Mtb betalactam inactive, Mtb hypoxia rep inactive and RN4220 kill inactive.
For O=S(=O)(Nc1ccccc1O)c1ccc(-c2ccccc2)cc1 the results were ugtP null kill inactive, PriA SSB inh inactive, Mtb betalactam inactive, Mtb hypoxia rep inactive and RN4220 kill inactive.
`Nc1cc2cccnc2c2ncccc12` gave PriA SSB inh 151.5.
`COc1ccc(NN=C(C(N)=O)C2=NC(C)(C)Cc3ccccc32)cc1` gave ugtP null kill inactive, PriA SSB inh 77.8, Mtb hypoxia rep inactive and RN4220 kill inactive.
For O=C(Nc1ccc(Cl)c(Cl)c1)Nc1ccc(Br)cc1F the results were ugtP null kill 99.3, PriA SSB inh inactive, Mtb betalactam inactive, Mtb hypoxia rep inactive and RN4220 kill 100.4.
For CCOC(=O)C1CCCN(c2nc(Nc3ccc(C)cc3)c3n[nH]nc3n2)C1 (stereo not given) the results were PriA SSB inh inactive.
CCCCCCCCCC[n+]1cccc2c3ccccc3ccc21 was read as ugtP null kill 100, PriA SSB inh inactive, Mtb hypoxia rep inactive and RN4220 kill 100.
`Cn1nc(CN(C(=O)NCc2cccs2)C2CCCC2)c2c1CCC2` gave PriA SSB inh inactive.
Cc1ccnc(Nc2nc(-c3ccccn3)cs2)c1 was read as PriA SSB inh 147.
For CN1CCC/C1=C/C=C1\SC(=S)NC1=O the results were ugtP null kill inactive, PriA SSB inh inactive, Mtb betalactam inactive, Mtb hypoxia rep 41 and RN4220 kill inactive.
Screening O=C(CN1CCN(c2nccn2-c2ccccc2F)CC1)N1CCc2ccccc21 returned PriA SSB inh 44.
Screening COc1ccc(-c2c(-c3cc(OC)cc(OC)c3)sc3ccc(OC)cc23)cc1 returned ugtP null kill 92, PriA SSB inh inactive, Mtb betalactam inactive, Mtb hypoxia rep inactive and RN4220 kill inactive.
`COc1ccc(-c2c(-c3ccccc3OC)sc3ccccc23)cc1` gave ugtP null kill 87, PriA SSB inh inactive, Mtb betalactam inactive, Mtb hypoxia rep inactive and RN4220 kill inactive.
Clc1ccc(SCCCCn2ccnc2)cc1 was read as ugtP null kill inactive, PriA SSB inh inactive, Mtb betalactam inactive and RN4220 kill inactive.
Screening Cc1cc(/C=C2\Sc3ccccc3N2C)cc(C)[n+]1CC1CCCO1 (stereo not given) returned ugtP null kill 101 and RN4220 kill 100.
Screening O=C(O)CCCCCN1C(=O)/C(=C/c2cn(-c3ccccc3)nc2-c2cccs2)SC1=S returned ugtP null kill inactive, PriA SSB inh inactive, Mtb hypoxia rep inactive and RN4220 kill inactive.
`O=C1CS/C(=N\N=C2\NC(=O)C(CC(=O)c3ccc(F)cc3)S2)N1` (stereo not given) gave PriA SSB inh 46.
For O=C(OCc1ccccc1F)c1cc2ccccc2cc1O the results were ugtP null kill 87, PriA SSB inh inactive, Mtb betalactam inactive, Mtb hypoxia rep inactive and RN4220 kill inactive.
For COc1ccc(-c2c[n+](CC(=O)OC3CC(C)CCC3C(C)C)c3n2CCC3)cc1 (stereo not given) the results were ugtP null kill 99.9, PriA SSB inh inactive, Mtb betalactam inactive and RN4220 kill 99.8.
For COc1cc(CSC)nc(-c2ccccc2)n1 the results were ugtP null kill inactive, PriA SSB inh inactive, Mtb betalactam inactive, Mtb hypoxia rep inactive and RN4220 kill inactive.
`CCN(CC)CCN(C(=O)c1ccc(OC)c(OC)c1)c1nc2ccc(F)cc2s1` gave PriA SSB inh inactive.
For CC(C)C(=O)Nc1ccc(N2CCN(C(=O)c3cccs3)CC2)cc1 the results were ugtP null kill inactive, PriA SSB inh inactive, Mtb betalactam inactive, Mtb hypoxia rep inactive and RN4220 kill inactive.
Screening COc1ncc(Cl)cn1 returned PriA SSB inh inactive.
For COCCNC(=O)NC1CCC(Oc2nccnc2C#N)CC1 (stereo not given) the results were PriA SSB inh inactive.
Screening COc1ccc(-c2sc3ccc(OC)cc3c2-c2ccc(O)cc2)cc1 returned ugtP null kill 100, PriA SSB inh inactive, Mtb betalactam inactive, Mtb hypoxia rep inactive and RN4220 kill inactive.
CN(C)c1ccc(NC(=O)Nc2csc3ccccc23)cc1 was read as PriA SSB inh 40.3 and Mtb betalactam inactive.
Screening COc1ccc(C(=O)NCCS(=O)(=O)N2CCC(Cc3ccccc3)CC2)cc1 returned PriA SSB inh inactive.
Screening Cn1cccc(C(=O)Nc2cnoc2)c1=O returned PriA SSB inh inactive.
Screening CCN1CCN(Cc2ccc(NC(=O)c3cc(NC(=O)c4cncc(-c5cccs5)c4)cc(OC)c3)cc2C(F)(F)F)CC1 returned PriA SSB inh 41.8 and Mtb betalactam inactive.
For Cc1cc(C(=O)Nc2sccc2C#N)on1 the results were PriA SSB inh inactive.
COc1ccc(C=Nc2c(-c3ccc(OC)cc3)nc3n2CCS3)cc1 was read as ugtP null kill inactive, PriA SSB inh 56, Mtb hypoxia rep inactive and RN4220 kill inactive.
For Clc1ccc(N=c2ssnc2Cl)nc1 the results were ugtP null kill 95, PriA SSB inh inactive, Mtb betalactam inactive, Mtb hypoxia rep inactive and RN4220 kill inactive.
`CSCc1ccc(C(=O)Nc2nc(-c3ccccn3)cs2)cc1` gave PriA SSB inh 114.
`COc1cn(CC(=O)Nc2ccc3c(c2)OCCO3)c(CSc2ccc(Cl)cc2)cc1=O` gave PriA SSB inh inactive.
For Cc1ccnc2nc(C(=O)Nc3nc(-c4ccccc4Cl)cs3)nn12 the results were PriA SSB inh inactive.
C=C(C)CSc1nc2sc3c(c2c(=O)n1C1CCCCC1)CCN(C)C3 was read as ugtP null kill active, PriA SSB inh inactive, Mtb betalactam inactive, Mtb hypoxia rep inactive and RN4220 kill inactive.

From PubChem BioAssay
